Results: the supplement of paper PMC10849652
Of roughly 8,800 targets only a part is listed; those with a hit were picked by preference. About 0.5% of all pairs of compound and target were hits.

Experiments:
Test in all cases: log2 fold change, soluble protein after heating vs DMSO (PISA); higher = thermal stabilisation; K562 lysate, 10 uM; active = over 0.2 and 3.5 SD of the protein, either way, in both replicates (recomputed)
lapatinib = compound: CS(=O)(=O)CCNCc1ccc(-c2ccc3ncnc(Nc4ccc(OCc5cccc(F)c5)c(Cl)c4)c3c2)o1 [lapatinib]
Summary of the method: (§1)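 Dounce homogenisation of K562 pellets in PBS pH 7.4 with 1 mM MgCl2 produced a crude extract, used at 1 mg/mL protein. Exposure to 10 μM compound lasted 30 min, and aliquots were then heated for 3 min across 48°C-58°C, pooled and brought to 0.5% NP-40 at 4°C. The supernatant after 21,000xg for 90 min was quantified by TMTpro 16plex LC-MS/MS with channel sums equalised. Duplicate values are given as log-two fold change in thermal stability relative to solvent controls.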

pictilisib = compound: CS(=O)(=O)N1CCN(Cc2cc3nc(-c4cccc5[nH]ncc45)nc(N4CCOCC4)c3s2)CC1 [pictilisib]
Summary of the method: as §1

crizotinib = compound: C[C@@H](Oc1cc(-c2cnn(C3CCNCC3)c2)cnc1N)c1c(Cl)ccc(F)c1Cl [crizotinib]
Summary of the method: as §1

[1] = compound: C[C@H](C1=CC=C(C=C1)C(=O)NC2=C3C=CNC3=NC=C2)N
Summary of the method: as §1

duvelisib = compound: C[C@H](Nc1ncnc2nc[nH]c12)c1cc2cccc(Cl)c2c(=O)n1-c1ccccc1 [duvelisib]
Summary of the method: as §1

gandotinib = compound: Cc1cc(Nc2cc(CN3CCOCC3)c3nc(C)c(Cc4ccc(Cl)cc4F)n3n2)n[nH]1 [gandotinib]
Summary of the method: as §1

tozasertib = compound: Cc1cc(Nc2cc(N3CCN(C)CC3)nc(Sc3ccc(NC(=O)C4CC4)cc3)n2)n[nH]1 [tozasertib]
Summary of the method: as §1

doramapimod = compound: Cc1ccc(-n2nc(C(C)(C)C)cc2NC(=O)Nc2ccc(OCCN3CCOCC3)c3ccccc23)cc1 [doramapimod]
Summary of the method: as §1

bafetinib = compound: Cc1ccc(NC(=O)c2ccc(CN3CC[C@H](N(C)C)C3)c(C(F)(F)F)c2)cc1Nc1nccc(-c2cncnc2)n1 [bafetinib]
Summary of the method: as §1

[2] = compound: Cc1cccc(CC(=O)N2CCc3c2ccc(-c2cn(C)c4ncnc(N)c24)c3F)n1
Summary of the method: as §1

Measured: log2 fold change

GNE isoform 2 (UniProt Q9Y223)
inactive: lapatinib 0.012 | pictilisib -0.005 | crizotinib -0.053 | [1] -0.01 | duvelisib -0.011 | gandotinib -0.127 | tozasertib -0.008 | doramapimod 0.021 | bafetinib -0.031 | [2] 0.034

HNRNPDL (UniProt O14979)
inactive: lapatinib 0.04 | pictilisib -0.002 | crizotinib -0.005 | [1] 0.016 | duvelisib 0.04 | gandotinib -0.025 | tozasertib -0.056 | doramapimod 0.104 | bafetinib 0.072 | [2] -0.035

HNRNPLL (UniProt Q8WVV9)
inactive: lapatinib 0.017 | pictilisib -0.026 | crizotinib -0.038 | [1] -0.01 | duvelisib -0.016 | gandotinib -0.031 | tozasertib 0 | doramapimod 0.01 | bafetinib -0.031 | [2] 0.027

GOLPH3L (UniProt Q9H4A5)
Chain of UniProt Q9H4A5 (Q9H4A5 whole entry, looked up): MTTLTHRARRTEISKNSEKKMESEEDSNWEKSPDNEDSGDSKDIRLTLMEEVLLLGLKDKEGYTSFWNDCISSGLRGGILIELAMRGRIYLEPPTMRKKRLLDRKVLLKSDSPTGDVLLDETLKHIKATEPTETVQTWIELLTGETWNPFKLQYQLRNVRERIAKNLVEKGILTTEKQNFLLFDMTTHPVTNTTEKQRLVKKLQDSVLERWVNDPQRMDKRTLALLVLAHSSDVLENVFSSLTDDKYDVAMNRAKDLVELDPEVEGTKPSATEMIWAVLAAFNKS
inactive: lapatinib 0.019 | pictilisib -0.048 | crizotinib -0.106 | [1] -0.028 | duvelisib -0.027 | gandotinib -0.05 | tozasertib -0.071 | doramapimod -0.009 | bafetinib -0.146 | [2] 0.029

INF2 (UniProt Q27J81)
Chain of UniProt Q27J81 (Q27J81 whole entry, looked up): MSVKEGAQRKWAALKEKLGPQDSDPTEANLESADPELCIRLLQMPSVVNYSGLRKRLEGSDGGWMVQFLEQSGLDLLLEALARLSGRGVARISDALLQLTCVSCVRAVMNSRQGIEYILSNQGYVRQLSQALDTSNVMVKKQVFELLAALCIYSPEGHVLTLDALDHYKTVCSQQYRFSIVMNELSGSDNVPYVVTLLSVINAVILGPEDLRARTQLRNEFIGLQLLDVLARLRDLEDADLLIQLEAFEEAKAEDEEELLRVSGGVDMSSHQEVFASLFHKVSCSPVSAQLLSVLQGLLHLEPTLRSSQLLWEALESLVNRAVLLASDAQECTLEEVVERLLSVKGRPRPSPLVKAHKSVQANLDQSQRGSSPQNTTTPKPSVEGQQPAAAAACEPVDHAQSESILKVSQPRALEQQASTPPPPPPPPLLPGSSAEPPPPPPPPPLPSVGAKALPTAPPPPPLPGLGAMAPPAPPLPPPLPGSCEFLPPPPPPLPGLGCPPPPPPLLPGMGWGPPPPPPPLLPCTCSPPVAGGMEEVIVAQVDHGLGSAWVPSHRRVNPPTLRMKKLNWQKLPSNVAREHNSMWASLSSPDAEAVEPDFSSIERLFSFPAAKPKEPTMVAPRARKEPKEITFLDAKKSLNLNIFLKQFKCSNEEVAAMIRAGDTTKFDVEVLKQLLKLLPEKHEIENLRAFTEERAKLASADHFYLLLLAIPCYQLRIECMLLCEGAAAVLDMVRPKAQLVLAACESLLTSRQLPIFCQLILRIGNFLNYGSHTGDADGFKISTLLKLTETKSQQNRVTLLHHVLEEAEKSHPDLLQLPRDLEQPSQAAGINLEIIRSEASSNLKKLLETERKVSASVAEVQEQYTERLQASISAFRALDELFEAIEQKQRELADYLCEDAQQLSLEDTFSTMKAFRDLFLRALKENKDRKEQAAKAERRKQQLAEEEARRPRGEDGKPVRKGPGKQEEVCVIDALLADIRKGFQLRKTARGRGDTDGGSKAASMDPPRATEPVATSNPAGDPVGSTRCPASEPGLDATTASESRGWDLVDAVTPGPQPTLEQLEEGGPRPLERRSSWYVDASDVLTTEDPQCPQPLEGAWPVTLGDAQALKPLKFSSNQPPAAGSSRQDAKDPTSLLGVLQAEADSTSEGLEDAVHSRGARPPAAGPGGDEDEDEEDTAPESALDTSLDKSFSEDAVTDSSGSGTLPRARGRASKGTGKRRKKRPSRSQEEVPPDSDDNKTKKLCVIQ
inactive: lapatinib 0.024 | pictilisib -0.019 | crizotinib -0.043 | [1] 0.002 | duvelisib -0.051 | gandotinib -0.001 | tozasertib 0.04 | doramapimod 0.049 | bafetinib -0.068 | [2] 0.128

HMGB1 (UniProt P09429)
inactive: lapatinib 0.017 | pictilisib 0.02 | crizotinib -0.024 | duvelisib 0.028 | gandotinib -0.097 | tozasertib 0.03 | doramapimod -0.014 | bafetinib 0.079 | [2] -0.154
active: [1] 0.304

HAUS2 (UniProt Q9NVX0)
Chain of UniProt Q9NVX0 (Q9NVX0 whole entry, looked up): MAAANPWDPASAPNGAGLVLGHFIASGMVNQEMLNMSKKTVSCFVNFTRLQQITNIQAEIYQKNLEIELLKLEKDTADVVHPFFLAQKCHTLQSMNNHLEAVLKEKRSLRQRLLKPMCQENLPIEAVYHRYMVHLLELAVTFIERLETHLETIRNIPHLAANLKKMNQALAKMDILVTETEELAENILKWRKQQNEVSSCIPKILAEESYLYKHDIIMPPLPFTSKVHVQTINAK
inactive: lapatinib -0.033 | pictilisib -0.187 | crizotinib -0.055 | [1] 0.167 | duvelisib 0.049 | gandotinib -0.159 | tozasertib 0.067 | doramapimod -0.047 | bafetinib 0.005 | [2] -0.017

HSPB1 (UniProt P04792)
active: doramapimod -0.31
inactive: lapatinib -0.017 | pictilisib -0.013 | crizotinib 0.036 | [1] 0.008 | duvelisib 0.014 | gandotinib -0.018 | tozasertib -0.017 | bafetinib -0.031 | [2] -0.021

GNB4 (UniProt Q9HAV0)
inactive: lapatinib 0.031 | pictilisib -0.031 | crizotinib 0.106 | [1] -0.058 | duvelisib 0.015 | gandotinib 0.094 | tozasertib -0.028 | doramapimod 0.171 | bafetinib -0.033 | [2] 0.074

IMMT (UniProt C9J406)
active: [1] -0.461
inactive: lapatinib 0.017 | pictilisib 0.082 | crizotinib -0.116 | duvelisib 0.003 | gandotinib 0.048 | tozasertib 0.015 | doramapimod -0.034 | bafetinib 0.03 | [2] 0.168

IMPACT (UniProt Q9P2X3)
inactive: lapatinib 0.012 | pictilisib 0.044 | crizotinib 0.083 | [1] 0.077 | duvelisib -0.015 | gandotinib 0.065 | tozasertib 0.026 | doramapimod -0.044 | bafetinib -0.098 | [2] -0.096

HMGB2 (UniProt P26583)
inactive: lapatinib 0.006 | pictilisib 0.021 | crizotinib 0.052 | duvelisib -0.01 | gandotinib -0.16 | tozasertib -0.022 | doramapimod -0.088 | bafetinib 0.14
active: [1] 0.266 | [2] -0.244

GOLGA1 (UniProt Q92805)
Chain of UniProt Q92805 (Q92805 whole entry, looked up): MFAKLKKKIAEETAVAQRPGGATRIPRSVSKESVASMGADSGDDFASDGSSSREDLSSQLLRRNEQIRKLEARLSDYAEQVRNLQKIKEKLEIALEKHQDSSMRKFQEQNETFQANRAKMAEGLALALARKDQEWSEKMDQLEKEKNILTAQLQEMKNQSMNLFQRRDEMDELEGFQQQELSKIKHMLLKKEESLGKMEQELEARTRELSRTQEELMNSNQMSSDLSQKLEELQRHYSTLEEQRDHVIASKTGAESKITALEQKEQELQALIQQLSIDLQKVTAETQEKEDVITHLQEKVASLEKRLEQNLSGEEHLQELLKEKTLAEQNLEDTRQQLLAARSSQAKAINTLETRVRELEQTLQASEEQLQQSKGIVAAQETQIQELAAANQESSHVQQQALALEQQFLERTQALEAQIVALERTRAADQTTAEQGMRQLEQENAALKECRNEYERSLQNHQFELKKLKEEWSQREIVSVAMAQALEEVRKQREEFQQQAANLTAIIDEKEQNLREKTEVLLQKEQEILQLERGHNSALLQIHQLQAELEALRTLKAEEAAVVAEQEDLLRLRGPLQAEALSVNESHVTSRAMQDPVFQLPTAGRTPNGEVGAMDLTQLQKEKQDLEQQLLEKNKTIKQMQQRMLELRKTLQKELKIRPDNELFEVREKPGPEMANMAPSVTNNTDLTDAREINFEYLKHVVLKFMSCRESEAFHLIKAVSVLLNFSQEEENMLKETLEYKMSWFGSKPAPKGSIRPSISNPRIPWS
active: lapatinib -0.406
inactive: pictilisib 0.007 | crizotinib 0.012 | [1] 0.056 | duvelisib -0.101 | gandotinib 0.024 | tozasertib -0.087 | doramapimod 0.001 | bafetinib -0.066 | [2] -0.025

GON4L (UniProt Q3T8J9)
inactive: lapatinib 0.006 | pictilisib -0.04 | crizotinib -0.05 | [1] -0.066 | duvelisib -0.045 | gandotinib 0.391 | tozasertib -0.054 | doramapimod -0.011 | bafetinib -0.07 | [2] 0.01

HSD17B10 (UniProt Q99714)
inactive: lapatinib -0.031 | pictilisib -0.013 | crizotinib 0.002 | [1] -0.049 | duvelisib 0.013 | gandotinib 0.022 | tozasertib -0.031 | doramapimod -0.008 | bafetinib 0 | [2] 0.026

GSTZ1 (UniProt G3V4T6)
inactive: lapatinib 0 | pictilisib 0.04 | crizotinib -0.015 | [1] -0.067 | duvelisib 0.028 | gandotinib 0.061 | tozasertib 0.004 | doramapimod -0.035 | bafetinib -0.071 | [2] 0.146

HAUS8 (UniProt Q9BT25)
inactive: lapatinib -0.022 | pictilisib -0.02 | crizotinib -0.055 | [1] 0.057 | duvelisib -0.075 | gandotinib 0.045 | tozasertib 0.027 | doramapimod -0.007 | bafetinib -0.037 | [2] 0.027

INTS7 (UniProt Q9NVH2)
Chain of UniProt Q9NVH2 (Q9NVH2 whole entry, looked up): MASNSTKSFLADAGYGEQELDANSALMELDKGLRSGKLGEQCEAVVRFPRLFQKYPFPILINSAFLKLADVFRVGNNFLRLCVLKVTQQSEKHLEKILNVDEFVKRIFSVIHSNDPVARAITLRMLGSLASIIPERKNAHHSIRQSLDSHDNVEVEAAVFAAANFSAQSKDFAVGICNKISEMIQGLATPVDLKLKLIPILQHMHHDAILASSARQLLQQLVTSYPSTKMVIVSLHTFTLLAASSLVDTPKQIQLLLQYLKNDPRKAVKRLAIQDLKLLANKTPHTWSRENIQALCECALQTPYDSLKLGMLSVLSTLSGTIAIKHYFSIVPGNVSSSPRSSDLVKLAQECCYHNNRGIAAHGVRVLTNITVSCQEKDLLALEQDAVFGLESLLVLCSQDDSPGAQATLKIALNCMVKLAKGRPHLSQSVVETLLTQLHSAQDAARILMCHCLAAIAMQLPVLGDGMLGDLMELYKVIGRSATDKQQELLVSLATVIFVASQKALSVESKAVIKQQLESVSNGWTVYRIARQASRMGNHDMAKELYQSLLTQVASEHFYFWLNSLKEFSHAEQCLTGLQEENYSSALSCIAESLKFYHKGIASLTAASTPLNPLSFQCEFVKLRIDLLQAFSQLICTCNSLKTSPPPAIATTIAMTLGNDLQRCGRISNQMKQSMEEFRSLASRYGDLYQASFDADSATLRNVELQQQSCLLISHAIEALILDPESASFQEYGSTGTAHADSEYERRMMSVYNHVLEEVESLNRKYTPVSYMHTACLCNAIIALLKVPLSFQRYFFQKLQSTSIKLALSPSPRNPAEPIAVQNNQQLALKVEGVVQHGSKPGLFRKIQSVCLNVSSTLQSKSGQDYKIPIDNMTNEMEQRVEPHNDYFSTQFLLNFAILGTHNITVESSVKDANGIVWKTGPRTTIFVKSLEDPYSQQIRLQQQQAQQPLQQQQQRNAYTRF
inactive: lapatinib 0.01 | pictilisib -0.032 | crizotinib -0.07 | [1] -0.096 | duvelisib 0.01 | gandotinib -0.077 | tozasertib -0.01 | doramapimod 0.4 | bafetinib 0.141 | [2] 0.012

HMBOX1 isoform 5 (UniProt Q6NT76)
active: lapatinib 0.254
inactive: pictilisib -0.097 | crizotinib 0.023 | [1] 0 | duvelisib 0.021 | gandotinib 0.052 | tozasertib 0.035 | doramapimod -0.013 | bafetinib 0.112 | [2] 0.129

HDAC2 (UniProt Q92769)
inactive: lapatinib -0.006 | pictilisib 0.002 | crizotinib 0.057 | [1] -0.047 | duvelisib -0.028 | gandotinib 0.018 | tozasertib 0.014 | doramapimod -0.05 | bafetinib -0.021 | [2] 0.028

IMPDH1 isoform 6 (UniProt P20839)
Chain of UniProt P20839 (P20839 whole entry, looked up): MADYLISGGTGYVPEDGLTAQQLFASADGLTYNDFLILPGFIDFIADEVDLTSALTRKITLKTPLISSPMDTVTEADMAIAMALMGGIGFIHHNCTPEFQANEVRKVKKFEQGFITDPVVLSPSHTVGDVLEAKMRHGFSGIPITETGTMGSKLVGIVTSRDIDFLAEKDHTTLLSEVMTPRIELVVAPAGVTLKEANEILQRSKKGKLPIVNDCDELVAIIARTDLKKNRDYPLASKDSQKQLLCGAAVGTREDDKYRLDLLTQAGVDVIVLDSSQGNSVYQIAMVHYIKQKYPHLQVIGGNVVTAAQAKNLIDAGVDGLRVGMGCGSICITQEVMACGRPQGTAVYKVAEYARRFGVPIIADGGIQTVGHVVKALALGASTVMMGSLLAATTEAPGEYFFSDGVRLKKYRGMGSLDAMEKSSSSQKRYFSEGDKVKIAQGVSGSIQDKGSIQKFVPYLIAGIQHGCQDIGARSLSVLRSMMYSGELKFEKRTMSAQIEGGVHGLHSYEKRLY
inactive: lapatinib -0.001 | pictilisib 0.01 | crizotinib -0.021 | [1] -0.061 | duvelisib -0.013 | gandotinib 0.046 | tozasertib 0.014 | doramapimod 0.033 | bafetinib -0.037 | [2] 0.064

HERC2 (UniProt O95714)
inactive: lapatinib -0.001 | pictilisib -0.007 | crizotinib -0.055 | [1] -0.041 | duvelisib 0.023 | gandotinib -0.007 | tozasertib 0.022 | doramapimod 0.058 | bafetinib -0.15 | [2] 0.153

GTF3C3 (UniProt Q9Y5Q9)
inactive: lapatinib -0.043 | pictilisib -0.051 | crizotinib -0.093 | [1] -0.108 | duvelisib 0.017 | gandotinib -0.037 | tozasertib 0.009 | doramapimod 0.012 | bafetinib -0.045 | [2] 0.084

KBTBD4 isoform 2 (UniProt Q9NVX7)
inactive: lapatinib 0.03 | pictilisib -0.015 | crizotinib -0.038 | [1] -0.075 | duvelisib 0.056 | gandotinib 0.109 | tozasertib -0.068 | doramapimod -0.023 | bafetinib -0.013 | [2] 0.047

IRF2BP1 (UniProt Q8IU81)
inactive: lapatinib -0.01 | pictilisib 0.008 | crizotinib -0.052 | [1] -0.004 | duvelisib -0.086 | gandotinib 0.004 | tozasertib 0 | doramapimod 0.105 | bafetinib -0.1 | [2] 0.043

HIST2H2AA3 (UniProt Q6FI13)
inactive: lapatinib 0.001 | pictilisib -0.016 | crizotinib 0.049 | duvelisib -0.044 | gandotinib -0.143 | tozasertib 0.022 | doramapimod -0.088 | bafetinib 0.159 | [2] -0.171
active: [1] 0.555

KDM5C (UniProt P41229)
inactive: lapatinib -0.085 | pictilisib -0.071 | crizotinib -0.043 | [1] 0.034 | duvelisib -0.001 | gandotinib -0.135 | tozasertib 0.016 | doramapimod 0.04 | bafetinib -0.061 | [2] 0.001

ITPKA (UniProt P23677)
Chain of UniProt P23677 (P23677 whole entry, looked up): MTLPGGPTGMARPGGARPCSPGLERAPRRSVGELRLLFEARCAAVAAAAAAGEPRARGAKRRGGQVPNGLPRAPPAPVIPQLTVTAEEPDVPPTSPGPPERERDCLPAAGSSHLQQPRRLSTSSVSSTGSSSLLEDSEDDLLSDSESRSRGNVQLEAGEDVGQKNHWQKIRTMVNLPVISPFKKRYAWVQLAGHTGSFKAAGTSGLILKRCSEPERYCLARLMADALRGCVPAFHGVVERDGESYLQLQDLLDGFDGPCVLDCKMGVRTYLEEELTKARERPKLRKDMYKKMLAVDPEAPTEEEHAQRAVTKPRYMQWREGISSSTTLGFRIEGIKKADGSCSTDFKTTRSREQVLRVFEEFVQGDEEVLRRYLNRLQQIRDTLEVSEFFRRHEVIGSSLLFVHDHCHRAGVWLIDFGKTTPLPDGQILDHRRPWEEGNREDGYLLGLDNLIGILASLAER
inactive: lapatinib -0.043 | pictilisib -0.055 | crizotinib -0.012 | [1] -0.012 | duvelisib -0.038 | gandotinib -0.012 | tozasertib 0.051 | doramapimod 0.016 | bafetinib -0.043 | [2] 0.051

HMGCS1 (UniProt Q01581)
Chain of UniProt Q01581 (Q01581 whole entry, looked up): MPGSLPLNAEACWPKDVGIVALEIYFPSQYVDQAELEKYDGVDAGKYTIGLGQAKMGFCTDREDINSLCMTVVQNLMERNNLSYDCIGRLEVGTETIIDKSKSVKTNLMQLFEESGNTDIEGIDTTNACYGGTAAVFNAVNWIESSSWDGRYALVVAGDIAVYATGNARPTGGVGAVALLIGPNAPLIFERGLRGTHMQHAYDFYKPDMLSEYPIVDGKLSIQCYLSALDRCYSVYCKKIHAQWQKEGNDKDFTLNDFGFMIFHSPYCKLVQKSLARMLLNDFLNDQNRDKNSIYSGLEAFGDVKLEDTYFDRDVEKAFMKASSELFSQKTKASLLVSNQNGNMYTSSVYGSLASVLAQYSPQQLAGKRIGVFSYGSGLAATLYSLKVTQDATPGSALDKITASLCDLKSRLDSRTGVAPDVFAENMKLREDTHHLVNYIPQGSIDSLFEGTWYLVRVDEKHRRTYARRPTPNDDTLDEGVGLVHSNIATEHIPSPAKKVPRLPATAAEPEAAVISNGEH
inactive: lapatinib 0.077 | pictilisib 0.018 | crizotinib 0.001 | [1] -0.031 | duvelisib 0.003 | gandotinib 0.006 | tozasertib -0.006 | doramapimod 0.036 | bafetinib 0.013 | [2] -0.004

GMPS (UniProt P49915)
inactive: lapatinib -0.008 | pictilisib -0.014 | crizotinib 0.007 | [1] 0.115 | duvelisib 0.006 | gandotinib -0.071 | tozasertib -0.001 | doramapimod -0.036 | bafetinib -0.012 | [2] -0.032
